This is a sample that favours compounds with a hit; in the whole collection about 6.8% have one here.
Pf Dd2 growth: blocks growth of Plasmodium falciparum Dd2 parasites; AID 1159554; P. falciparum Dd2 growth, SYBR Green, 72 h; active compounds read low; hit rate 2.3% among 94,000; activity change, % at 10 µM; in the data active = activity change below about -80%; inconclusive = no clear call, values can overlap the other calls
C diff growth: inhibitors of Clostridium difficile growth; hit rate 0.25% among 86,000; AID 1259249; growth activity, negative = inhibition, % at 16 µg/mL (by protocol); Clostridium difficile clinical isolate growth, OD600, 24 h; active compounds read low;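 active = mean growth activity at or below -80% and every replicate also at or below -80%; inconclusive = mean at or below -80% but some replicate above -80%; inactive = mean growth activity above -80%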
T cruzi growth-1: T. cruzi proliferation inhibition. T. cruzi beta-gal in NIH3T3, GalScreen luminescence, 90 h. inhibition, % at 8.34 µM. hit rate 5.9% among 77,000;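 active = mean inhibition above about 93%, with at least 55% of replicates each passing it, limit read from the data, passing the limit was not always enough; inconclusive = only one of those two conditions holds; inactive = neither condition holds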
T cruzi growth-2: Trypanosoma cruzi proliferation inhibition; AID 651739; shares compounds with T cruzi growth-1; hit rate 72% among 5,600; T. cruzi beta-gal in NIH3T3, GalScreen luminescence, 90 h; inhibition, % at 8.35 µM;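 active = mean replicate inhibition above about 95% and at least 55% of replicates individually reaching it, limit read from the data; inconclusive = only one of the two criteria is met; inactive = neither criterion is met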
T cruzi growth-3: blocks T. cruzi growth in NIH3T3 host cells; shares compounds with T cruzi growth-1; T. cruzi beta-gal in NIH3T3, GalScreen luminescence, 90 h; inhibition, % at 2.09 µM; hit rate 21% among 5,600; AID 651740;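 active = mean inhibition above about 95%, with at least 55% of replicates also reaching it, limit read from the data; inconclusive = meets just one of the two conditions; inactive = meets neither condition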
NIH3T3 tox: cytotoxicity in mouse NIH/3T3 fibroblasts | shares compounds with T cruzi growth-1 | NIH/3T3 viability, CellTiter-Glo ATP luminescence, 90 h | cytotoxicity (signal decrease), % at 8.35 µM | hit rate 14% among 5,600 | AID 651742;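 active = mean signal decrease across replicates above about 35% based on untreated-well scatter, with enough replicates individually passing, limit read from the data; inconclusive = no rule stated though some were filed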
3T3 cytotox 2: NIH/3T3 (mouse) viability loss | inhibition, % at 24.9 µM | hit rate 56% among 5,600 | AID 651744 | NIH/3T3 viability, CellTiter-Glo ATP luminescence, 90 h | shares compounds with T cruzi growth-1;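 active = mean loss of cell viability signal at or above a set limit, and enough replicates individually reaching it; inconclusive = meets only the mean limit or only the replicate share; inactive = meets neither condition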
Each line names hits and unclear results; the compound was inactive in the other large screens (follow-up assays come after a bar, where shown).

Cc1ccc(S(=O)(=O)N(C)C[C@@H]2OCCCC[C@@H](C)Oc3ccc(NC(=O)NC4CCCCC4)cc3C(=O)N([C@H](C)CO)C[C@H]2C)cc1	Pf Dd2 growth -81, T cruzi growth-1 99 | T cruzi growth-2 109 | T cruzi growth-3 inactive | NIH3T3 tox inactive | 3T3 cytotox 2 inactive
COc1cccc(CNC(=O)[C@H]2[C@H](CO)[C@H]3Cn4c(ccc(-c5cccnc5)c4=O)[C@H]3N2C)c1	none
CO[C@@H]1CN(C)C(=O)c2ccc(NC(=O)C3CCC3)cc2OC[C@H](C)N(Cc2ccncc2)C[C@@H]1C	none (no result: Pf Dd2 growth, C diff growth)
C[C@H]1CCCCO[C@H](CN(C)Cc2ccccc2)[C@@H](C)CN([C@@H](C)CO)C(=O)c2cc(NC(=O)Nc3cccc4ccccc34)ccc2O1	none (no result: T cruzi growth-1)
COc1cccc(-c2ccc3c(c2)[C@H]2[C@H](CCN2S(=O)(=O)c2cn(C)cn2)[C@@H](CO)N3)c1	none
C[C@@H]1CN([C@@H](C)CO)C(=O)Cc2cc(NC(=O)Nc3cccc4ccccc34)ccc2O[C@@H]1CN(C)Cc1ccc2c(c1)OCO2	T cruzi growth-1 103 | T cruzi growth-2 109 | T cruzi growth-3 inactive | NIH3T3 tox inactive | 3T3 cytotox 2 52
CC(=O)N1[C@@H]2c3ccc(/C=C/c4ccccc4)c(=O)n3C[C@H]1[C@H](CO)[C@H]2C(=O)N(C)C	T cruzi growth-1 active (no result: Pf Dd2 growth) | T cruzi growth-2 inactive | T cruzi growth-3 inactive | NIH3T3 tox inactive | 3T3 cytotox 2 inactive
C[C@@H]1CN([C@@H](C)CO)C(=O)Cc2cc(NC(=O)Cc3cn(C)c4ccccc34)ccc2O[C@H]1CN(C)C(=O)Nc1cccc2ccccc12	none
C[C@H]1CCCCO[C@@H](CN(C)Cc2ccc(C(=O)O)cc2)[C@@H](C)CN([C@@H](C)CO)C(=O)c2cc(NC(=O)NC3CCCCC3)ccc2O1	none
COCc1cn(CC[C@H]2CC[C@H](NC(=O)c3ccc(F)cc3)[C@H](CO)O2)nn1	none
C[C@H]1CCCCO[C@H](CN(C)C(=O)Nc2ccc(F)cc2)[C@@H](C)CN([C@@H](C)CO)C(=O)c2cc(NC(=O)c3ccccc3)ccc2O1	T cruzi growth-1 99 | T cruzi growth-2 inactive | T cruzi growth-3 inactive | NIH3T3 tox inactive | 3T3 cytotox 2 inconclusive
C[C@H](CO)N1C[C@H](C)[C@H](CN(C)C(=O)Cc2ccccn2)Oc2ncc(-c3ccccc3)cc2C1=O	none
C[C@H](CO)N1C[C@H](C)[C@@H](CN(C)C(=O)c2ccccc2)Oc2cc(/C=C/c3ccccc3)ccc2S1(=O)=O	T cruzi growth-1 inconclusive | T cruzi growth-2 104 | T cruzi growth-3 inactive | NIH3T3 tox inactive | 3T3 cytotox 2 43
CC1C=NC(S(=O)(=O)N2CC[C@@H]3[C@@H](CO)N(C)c4ccc(-c5cccc(F)c5)cc4[C@@H]32)=N1 (stereo partly drawn)	T cruzi growth-1 103 | T cruzi growth-2 104 | T cruzi growth-3 inactive | NIH3T3 tox inactive | 3T3 cytotox 2 inactive
O=C(C[C@H]1CC[C@@H]2[C@H](COC[C@H](O)CN2S(=O)(=O)c2ccccc2)O1)N1CCc2ccccc2C1	none (no result: C diff growth)
COc1ccc(C#Cc2ccc3c(c2)O[C@H](CN(C)C(=O)NC2CCCCC2)[C@@H](C)CN([C@@H](C)CO)S3(=O)=O)cc1	T cruzi growth-1 inconclusive | T cruzi growth-2 109 | T cruzi growth-3 107 | NIH3T3 tox inactive | 3T3 cytotox 2 64
Cc1noc(C)c1NC(=O)N(C)C[C@@H]1Oc2ccc(N(C)C)cc2C(=O)N([C@@H](C)CO)C[C@@H]1C	none
Cc1ccccc1-c1ccc([C@@H]2[C@@H](CO)N3CCCCN(C(=O)c4cccnc4)C[C@@H]23)cc1	none
C/C=C/c1cnc2c(c1)C(=O)N([C@H](C)CO)C[C@H](C)[C@H](CN(C)S(=O)(=O)c1ccc(C)cc1)O2	none
CCC(=O)Nc1ccc2c(c1)C(=O)N(C)C[C@H](OC)[C@@H](C)CN(Cc1cccc(F)c1)[C@@H](C)CO2	none (no result: C diff growth)
C[C@@H]1CN([C@@H](C)CO)C(=O)c2cc(NC(=O)Cc3ccccc3)ccc2O[C@@H](C)CCCCO[C@H]1CN(C)C(=O)C1CCCCC1	none
COCc1cn(CC[C@@H]2CC[C@H](NC(=O)Nc3ccc(C(F)(F)F)cc3)[C@H](CO)O2)nn1	none
C[C@H]1CN([C@@H](C)CO)C(=O)c2cccc(NC(=O)Nc3cccc4ccccc34)c2O[C@H]1CN(C)Cc1ccc(C(=O)Nc2ccccc2N)cc1	Pf Dd2 growth inconclusive (no result: T cruzi growth-1)
C[C@@H]1CN([C@H](C)CO)C(=O)c2cc(NC(=O)Nc3ccc(C(F)(F)F)cc3)ccc2O[C@H]1CN(C)Cc1ccc(-c2ccccc2)cc1	T cruzi growth-1 123 | T cruzi growth-2 inactive | T cruzi growth-3 inconclusive | NIH3T3 tox 84 | 3T3 cytotox 2 102
CCCNC(=O)C[C@H]1C[C@H]2c3cc(NC(=O)CN(C)C)ccc3O[C@H]2[C@@H](CO)O1	T cruzi growth-1 101 | T cruzi growth-2 inactive | T cruzi growth-3 inactive | NIH3T3 tox inactive | 3T3 cytotox 2 inactive
COCC(=O)N1CC2(C1)CN(C(=O)Nc1ccccc1F)[C@H](CO)c1c2c2ccc(OC)cc2n1C	none (no result: C diff growth, T cruzi growth-1)
C[C@@H]1CCCCO[C@@H](CN(C)Cc2ccc(C(F)(F)F)cc2)[C@H](C)CN([C@@H](C)CO)C(=O)c2cc(NC(=O)NC3CCCCC3)ccc2O1	T cruzi growth-1 inconclusive | T cruzi growth-2 98 | T cruzi growth-3 118 | NIH3T3 tox inactive | 3T3 cytotox 2 inactive
CC(C)CC#Cc1ccc2c(c1)O[C@H](CN(C)C(=O)NC1CCCC1)[C@@H](C)CN([C@@H](C)CO)S2(=O)=O	T cruzi growth-1 125 | T cruzi growth-2 103 | T cruzi growth-3 inactive | NIH3T3 tox inactive | 3T3 cytotox 2 103
COc1ccc(CNC(=O)C[C@@H]2C[C@H]3c4cc(NC(=O)C5CCC5)ccc4O[C@H]3[C@H](CO)O2)cc1	T cruzi growth-1 177 | T cruzi growth-2 inconclusive | T cruzi growth-3 inactive | NIH3T3 tox inactive | 3T3 cytotox 2 inactive
C[C@@H]1CN([C@H](C)CO)C(=O)c2cc(NS(=O)(=O)c3ccc(F)cc3)ccc2O[C@H]1CN(C)C(=O)Nc1ccc(F)cc1	none
C[C@@H]1CCCCO[C@@H](CN(C)C(=O)Nc2cccc3ccccc23)[C@H](C)CN([C@H](C)CO)C(=O)c2cc(NC(=O)Nc3ccc(F)cc3)ccc2O1	T cruzi growth-1 96 | T cruzi growth-2 102 | T cruzi growth-3 109 | NIH3T3 tox inactive | 3T3 cytotox 2 inactive
CN(C)CCCNC(=O)C[C@@H]1CC[C@H]2[C@@H](COC[C@@H](O)CN2CC2CCCC2)O1	none (no result: Pf Dd2 growth)
O=C(c1ccc2c(c1)OCO2)N1C[C@H]2[C@@H](c3ccccc31)[C@H](CO)N2Cc1ccc2c(c1)OCO2	none
COc1cccc(-c2ccc3c(c2)O[C@@H](CN(C)C(=O)C2CC2)[C@H](C)CN([C@@H](C)CO)S3(=O)=O)c1	none (no result: C diff growth)
